Screens deposited in PubChem BioAssay by National Center for Advancing Translational Sciences (NCATS).
PNC inhibitor = perinucleolar compartment assembly inhibition; AID 2417; 140,000 compounds, 3.1% hits; PC3M PTB-GFP, PNC prevalence imaging, 16 h; active compounds read low; activity change (PNC), negative = inhibition, % at 10 µM;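 active = readout at or below -70, meaning at least 70% loss of cells showing the perinucleolar compartment, a nuclear body marking cancer cells; inconclusive = readout between -30 and a set limit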
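Compounds are pinned in duplicate onto adhered PC3M cells stably expressing GFP-tagged PTB and incubated 16 h at 37 C. Cells are then fixed, nuclei stained with Hoechst, and PNC-positive cells counted.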
CBFb-RUNX1 inh = blocks binding between human CBF-beta and RUNX1; AID 1477; 230,000 tested, under 10 active; Q01196+Q13951; AlphaScreen CBFb-His/RUNX1-biotin binding, biochemical; Potency, µM (doses to about 59.8 µM), usual class: inhibitors
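Room-temperature protein-protein interaction test with 30 nM each of His-tagged CBF-beta and biotinylated RUNX1, 15 min with compound, then 90 min with nickel plus streptavidin beads. Signal read in AlphaScreen mode.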
ALDH1A1 inh = blocks purified human ALDH1A1 activity; 220,000 compounds, 7.3% hits; AID 1030; Potency, µM (highest dose often 75.3 µM), usual class: inhibitors; Purified ALDH1A1, NADH fluorescence, propionaldehyde substrate; P00352; active = well fitted inhibition curve with a large enough effect, not every such curve was filed as active; inconclusive = small, poorly fitted or top-dose-only effect, or another doubt; inactive = no such curve, though single readings can be large or run the other way
HTT ATP protect = Huntington cell model cytoprotection by ATP luminescence; 230,000 compounds, 0.14% hits; Potency, µM (top dose mostly 56.4 µM), actives largely listed as activators; PC12 HTT-Q103 induced, cytoprotection, ATP luminescence, 40 h; also: nearly all actives have a fitted effect of over 45% in size
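Compounds were screened for protection of PC12 cells against cell death after tebufenozide induction (100 nM final) of mutant Huntingtin exon 1 (Q103) fused to GFP.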
HTT aggregate = reduces HttQ103-GFP aggregates in PC12 cells | PC12 HttQ103-GFP aggregates, Acumen cytometry, 40 h | Potency, µM (highest dose often 46.1 µM), most hits filed as inhibitors | 220,000 compounds, 1.1% hits | AID 1688; also: nearly all actives have a fitted effect of over 60% in size
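PC12 cells with ecdysone-inducible HTT exon1 Q103-GFP, induced by 100 nM tebufenozide, given compounds in a concentration series. GFP aggregates (1–25 um, 6 SD above background) counted in lysates by laser-scanning cytometry, 488 nm excitation.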
HPGD block = inhibitors of human 15-hydroxyprostaglandin dehydrogenase (HPGD); AID 894; purified HPGD, NADH fluorescence kinetic, PGE2 substrate; Potency, µM, most hits filed as inhibitors; 150,000 compounds, 4.3% hits; active = well fitted inhibition curve with a large enough effect, not every such curve was filed as active; inconclusive = small, poorly fitted or top-dose-only effect, or another doubt; inactive = no such curve, though single readings can be large or run the other way
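20 nM HPGD preincubated 15 min at room temperature with compound in 50 mM Tris-HCl pH 8, 0.01% Tween 20. Started with 1 mM NAD+ and 30 uM prostaglandin E2; NADH fluorescence (360/450 nm) read 5 times over 30-s intervals, last minus first.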
A number is an active result; i = inactive; ? = inconclusive; nt = no result shown; ! = not active in a repeat; [ ] = another dose, or the depositor's remark. Sampled rows, rich in hits. Any-hit rate of the full collection: about 11%. Unless noted, calls follow the shape of the dose curve; as a rule, active = well fitted curve in the direction sought with a large enough effect; inconclusive = small, poorly fitted or top-dose-only effect, or another doubt; inactive = no such curve, though single readings can be large; an effect the other way counts as inactive or inconclusive.

SMILES	PNC inhibitor	CBFb-RUNX1 inh	ALDH1A1 inh	HTT ATP protect	HTT aggregate	HPGD block
N#Cc1c(/N=C/c2c(O)n(Cc3ccco3)c(=O)[nH]c2=O)sc2c1CCCC2	i	i	28µM	i	i	i
COc1ccc(Nc2ncc(C(=O)N3CCC4(CC3)OCCO4)c3ccccc23)cc1	?	i	i	i	i	22.4µM
CCOP(=O)(OCC)C(NC(=O)c1cccc(C)c1)C(Cl)(Cl)Cl (configuration not stated)	nt	i	i	i[10 µM]	i[9.22 µM]	nt
CON(C)C(=O)Nc1ccc(Cl)cc1	-121	i	i	i[1.9 µM]	i	i
C=C(C)[C@H]1CN[C@H](C(=O)O)[C@H]1CC(=O)O	nt	i	20µM!	i	i	16µM!
Cc1cccc(OC(=O)N2CCOCC2)c1	?	i	i	i	i	i
C[C@H](N)Cc1cnc[nH]1	nt	?	i	i	nt	i
CCC1C(=O)OC[C@H]1Cc1cncn1C (some centres not stated)	nt	i	i	i	nt	i
O=C(CN1CCOCC1)c1ccc2cc[nH]c2c1	i	i	?	i[10 µM]	i	i
Cn1c(O)c(/C=N/Nc2ccccc2)c(=O)n(C)c1=O	nt	i	10µM	i	i	nt
CCCC1=C(C(=O)OCC)C2(C(=O)Nc3ccccc32)C(C#N)=C(N)O1 (configuration not stated)	i	i	11.2µM	i	i	i
O=c1[nH]c(=O)n(Cc2ccccc2)c(O)c1C=NCCN1CCOCC1	?	i	?	i	i	32µM
COC(=O)C1=C(C)OC(N)=C(C#N)C12C(=O)Nc1ccccc12 (configuration not stated)	nt	i	i	i[10 µM]	i[9.22 µM]	nt
O=c1[nH]c(=S)n(Cc2ccco2)c(O)c1C=NCc1cccs1	i	i	7.94µM	i[10 µM]	i	25.1µM
Cn1c(O)c(C=Nc2ccccc2-c2ccccc2)c(=O)n(C)c1=O	nt	i	nt	i[10 µM]	i[9.22 µM]	nt
COc1ccc(C(=O)CN2CCOCC2)cc1F	i	i	14µM	i	?	i
S=C1Nc2ccccc2Sc2ccccc21	nt	i	10µM	?	i	nt
O=C(O)CCCC[C@@H]1SC[C@H]2NC(=O)N[C@@H]12	nt	13µM	i	i[1.9 µM]	nt	i
O=c1[nH]c(O)c(N=Nc2cc([N+](=O)[O-])ccc2O)c(=O)[nH]1	nt	?	20µM	i[10 µM]	i[9.22 µM]	nt
COc1ccc(-c2noc(CN3C(=O)c4ccccc4C3=O)n2)cc1	?	i	i	i[0.074 µM]	i	20µM
COC(=O)C[C@](O)(CCCC(C)(C)O)C(=O)O[C@@H]1C(OC)=C[C@]23CCCN2CCc2cc4c(cc2[C@H]13)OCO4	nt	i	i	i	0.16µM	i
Cc1c([C@@H](C)[C@H]2NC[C@H](C)C[C@@H]2O)ccc2c1C[C@@H]1[C@H]2CC=C2C[C@@H](O)CC[C@@]21C	nt	nt	nt	i[10 µM]	nt	nt
COc1ccccc1N1CCN(Cc2cc(C)c(C)cc2O)CC1	i	i	i	?	i	i
COC(=O)CC1=C(C(=O)OC)C2(C(=O)Nc3c(C)cccc32)C(C#N)=C(N)O1 (configuration not stated)	i	i	10µM	i	i	i
COc1ccc(NC(=O)N2CCC3(CC2)OCCO3)cc1	nt	i	i	i[10 µM]	i[9.22 µM]	nt
SMILES	PNC inhibitor	CBFb-RUNX1 inh	ALDH1A1 inh	HTT ATP protect	HTT aggregate	HPGD block
CN1C[C@@H](CS(=O)(=O)N(C)C)C[C@H]2c3cccc4c3c(cn4C)C[C@@H]21	nt	nt	nt	i[1.9 µM]	nt	nt
O=C(CCl)c1ccccc1	nt	i	0.079µM	i	nt	i
CCN1C[C@@]2(COC(=O)c3ccccc3N3C(=O)C[C@H](C)C3=O)CC[C@H](OC)[C@@]34[C@@H]5CC6[C@@H](OC)C[C@@](O)([C@H]5[C@H]6OC)C(O)([C@@H]13)[C@@H](OC)[C@H]24	nt	nt	nt	i	nt	nt
CC(C)N(CC[C@@](C(N)=O)(c1ccccc1)c1ccccn1)C(C)C	nt	i	i	?	i	i
Cc1cc(O)c2c(c1)C(=O)c1cc(O)cc(O)c1C2=O	nt	?	22.4µM	i[1.9 µM]	nt	i
O=C(O)Cc1ccccc1	nt	i	i	i	nt	i
O=C(O)CNC(=O)[C@@H](CS)Cc1ccccc1	nt	i	?	i	nt	7.94µM
CCN(CC)c1ccc(NC(=O)c2cccc(C)c2)cc1S(=O)(=O)Nc1ccccc1OC	?	i	14µM	i[10 µM]	i	13µM
